# Laboratory results as given in PubChem BioAssay.
# Active and inactive are the calls of the source. Unless noted, how the calls were made is not given here.
# Columns and labels:
# [1] = tested on: XIP peptide (Xip251-270) binding; assay: XIP fragment 251-270 binding compounds – biochemical, small-molecule microarray, fluorescence 635/667 nm, 0.1 µg/mL protein, primary screen (AID 1182); conditions: fluorescent protein binding, 635 nm, higher = more signal, called active from +8 up or from −8 down
# XIP peptide (Xip251-270) = assay: compounds binding XIP fragment 251-270 – biochemical, small-molecule microarray, fluorescence 635/667 nm, 0.5 µg/mL protein, primary screen (AID 1183); conditions: fluorescence 635 nm, higher = more signal
# [2] = blood-stage malaria parasite viability loss – strain 3D7, DAPI fluorescence, 100 nL, primary screen (AID 1184);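 further: parasites grown inside human red blood cells in medium with human serum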; conditions: P. falciparum 3D7 growth, 3 d, higher = more signal
# [3] = target: Homeobox protein Hox-A13 (Mus musculus) (UniProt Q62424); assay: disruptors of Hoxa13 oligonucleotide interaction – biochemical, fluorescence polarization, labeled oligonucleotide, primary screen (AID 1185); conditions: Hoxa13:DNA binding, 15 min, higher = more signal, called active from +8 up or from −8 down
# [4] = blockers of DNA damage checkpoint Chk1 activation – imaging, HeLa, hydroxyurea, phospho-Chk1 antibody, percent positive cells, primary screen (AID 1186); conditions: hydroxyurea-induced phospho-Chk1 immunofluorescence imaging, higher = more signal
# [5] = blockers of DNA damage checkpoint Chk1 activation – imaging, HeLa, hydroxyurea, phospho-Chk1 nuclear intensity, primary screen (AID 1187); conditions: hydroxyurea-induced phospho-Chk1 immunofluorescence imaging, higher = more signal
# Sequence of Homeobox protein Hox-A13 (Mus musculus) (Q62424 whole entry, looked up): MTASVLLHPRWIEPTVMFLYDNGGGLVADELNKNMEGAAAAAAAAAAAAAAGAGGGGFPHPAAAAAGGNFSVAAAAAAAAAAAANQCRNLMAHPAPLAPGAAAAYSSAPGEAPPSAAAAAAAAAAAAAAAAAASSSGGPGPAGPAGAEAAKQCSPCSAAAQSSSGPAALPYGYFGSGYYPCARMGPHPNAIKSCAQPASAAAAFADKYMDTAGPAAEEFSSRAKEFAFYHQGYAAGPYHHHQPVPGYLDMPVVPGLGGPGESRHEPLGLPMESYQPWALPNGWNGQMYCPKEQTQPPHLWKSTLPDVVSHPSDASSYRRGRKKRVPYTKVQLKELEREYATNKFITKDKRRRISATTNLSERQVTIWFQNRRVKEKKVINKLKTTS
SMILES,composite z-score [1],composite z-score (XIP peptide (Xip251-270)),z-score [2],z-score [3],z-score [4],z-score [5]
O=C1C2C=CC(C(O)c3c(F)cccc3Cl)N(Nc3ccccc3F)C2C(=O)N1c1ccccc1 (stereo not given),0.433 (inactive),0.811,0.562,-0.377 (inactive),0.486 (inactive),0.435 (inactive)
O=C(O)[C@H]1C[C@H]2C(=O)N3CCC[C@H]3C(=O)N2[C@H]1c1ccc(O)cc1,-0.469 (inactive),-0.0016,0.351,-1.01 (inactive),0.272 (inactive),0.267 (inactive)
C=CCNC(=O)[C@@H]1[C@H]2C(=O)O[C@H](c3ccccc3)[C@H](c3ccccc3)N2[C@H](c2ccc(OCCO)cc2)[C@@]12C(=O)N(C(=O)OCCOC)c1ccc(C#CCC(C(=O)OC)C(=O)OC)cc12,1.33 (inactive),0.743,-2.11,-1.17 (inactive),0.053 (inactive),0.0115 (inactive)
COCCCNC(=O)[C@@H]1c2ccccc2C(=O)N(Cc2ccccc2)[C@H]1c1ccc(CO)cc1,-0.267 (inactive),0.401,0.207,-1.77 (inactive),-0.0813 (inactive),-0.452 (inactive)
O=C1[C@H]2C=C(I)[C@H](C[C@@H]2OCCCCO)[C@@]12CO2,-0.294 (inactive),-0.425,1.1,-1.94 (inactive),0.239 (inactive),-0.203 (inactive)
COc1ccc(CCNC(=O)[C@@]2(C)c3ccccc3C(=O)N(c3ccc(C)cn3)[C@H]2c2ccc(CO)cc2)cc1,1.66 (inactive),0.639,1.36,-1.58 (inactive),0.366 (inactive),0.822 (inactive)
CN1C(=O)C2C=CC(C(O)C=Cc3ccc([N+](=O)[O-])cc3)N(Nc3ccccc3)C2C1=O (stereo not given),0.113 (inactive),0.612,0.431,-5.37 (inactive),0.0831 (inactive),-0.733 (inactive)
[N-]=[N+]=NCc1ccccc1[C@@H]1OC(c2ccc(OCCCO)cc2)=N[C@]1(CCS(=O)(=O)c1ccccc1)C(=O)N1CCCCC1,0.603 (inactive),0.772,-2.23,-1.6 (inactive),0.202 (inactive),0.161 (inactive)
O=C1C2C=CC(C(O)C=Cc3ccc([N+](=O)[O-])cc3)N(Nc3ccccc3F)C2C(=O)N1c1ccccc1 (stereo not given),0.308 (inactive),0.774,-0.448,-4.79 (inactive),-0.668 (inactive),-1.16 (inactive)
CC[C@@H]1C=C(C(=O)O)[C@H](c2ccc(C)cc2)N1S(=O)(=O)c1ccc(C)cc1,-0.143 (inactive),0.468,1.14,-1.69 (inactive),0.723 (inactive),0.909 (inactive)
[N-]=[N+]=Nc1ccccc1[C@H]1OC(c2ccc(OCCCO)cc2)=N[C@@]1(Cc1ccccc1)C(=O)N1CCOCC1,2.73 (inactive),0.816,-2.19,-3.84 (inactive),-0.0747 (inactive),0.0969 (inactive)
C[N+](C)(C)CCCC[C@@H]1NC(=O)[C@@H]2C[C@H](C(=O)NCCCCCCNC(=O)CS)[C@H](c3ccc(O)cc3)N2C1=O,0.307 (inactive),0.496,0.504,-1.32 (inactive),0.146 (inactive),0.32 (inactive)
COc1ccc([Si](C)(C)[C@@H]2[C@@H](CCn3cc([C@H](O)c4ccccc4)nn3)O[C@]3(C(=O)N(Cc4cccc(N5CCC5=O)c4)c4ccccc43)[C@H]2C)cc1,0.863 (inactive),0.46,-2.48,-2.8 (inactive),-0.529 (inactive),-0.414 (inactive)
CN(C)CCCCNC(=O)[C@@H]1C[C@@H]2C(=O)N[C@@H](CCCCN)C(=O)N2[C@@H]1c1ccc(O)cc1,1.09 (inactive),0.881,-1.8,1.46 (inactive),0.128 (inactive),-0.115 (inactive)
CCOC(=O)C1=CCC(c2ccc(F)cc2)N(S(=O)(=O)c2ccc(C)cc2)C1 (stereo not given),0.428 (inactive),0.298,0.217,-2.03 (inactive),0.447 (inactive),-0.996 (inactive)
O=C1NC(=O)C2C1C=CC(C(O)C1CC=CCC1)N2Nc1ccccn1 (stereo not given),0.467 (inactive),0.362,0.45,-0.315 (inactive),0.113 (inactive),-0.22 (inactive)
OCCCC1=CC(C2CC2)N(Cc2cccc(OC(F)(F)F)c2)CC1 (stereo not given),0.0736 (inactive),0.492,-1.76,-4.21 (inactive),-0.245 (inactive),0.143 (inactive)
CCCC=C(CCC)[C@@H](NC(=O)OCC(C)C)c1ccccc1,-0.0053 (inactive),0.45,-1.02,2.97 (inactive),0.714 (inactive),0.115 (inactive)
CCOC(=O)C[C@H]1[C@H](OC(=O)c2cc3ccccc3oc2=O)[C@@H](NC(=O)CC(C)C)c2cc(OCCCO)ccc2N1C(=O)c1ccccc1,-0.131 (inactive),0.495,-1.89,-1.53 (inactive),-0.315 (inactive),0.0139 (inactive)
CCCCCCCCCCC(O)C1C=CC2C(=O)NC(=O)C2N1Nc1ccc(Cl)cc1Cl (stereo not given),3.34 (inactive),-0.333,-0.642,-0.739 (inactive),0.387 (inactive),0.006 (inactive)
C=CCNC(=O)[C@H]1[C@@H]2C(=O)O[C@@H](c3ccccc3)[C@@H](c3ccccc3)N2[C@@H](c2ccc(OCCO)cc2)[C@]12C(=O)Nc1ccc(C#CCC(C(=O)OC)C(=O)OC)cc12,1.06 (inactive),0.635,-2.03,-2.29 (inactive),0.239 (inactive),0.514 (inactive)
COCCOC(=O)N1C(=O)[C@@]2(c3cc(C#CC4=CCCCC4)ccc31)[C@H](c1ccc(OCCO)cc1)N1[C@H](c3ccccc3)[C@H](c3ccccc3)OC(=O)[C@H]1[C@@H]2C(=O)N1CCc2cc(OC)c(OC)cc2C1,0.411 (inactive),0.64,-2.06,3.66 (inactive),-0.0561 (inactive),-0.0158 (inactive)
CC(CO)N1C(=O)[C@@H]2C3C(=O)OCCC/C=C\[C@H]3OC23C=CCN(CCN2CCOCC2)C(=O)[C@@H]13 (stereo not given in full),-0.134 (inactive),-0.0838,0.339,-4.25 (inactive),-0.957 (inactive),-1.88 (inactive)
COc1ccccc1CN1C(=O)c2ccccc2[C@@]2(Cc3ccccc3N(CCCN(C)C)C2=O)[C@@H]1c1ccc(CO)cc1,0.0228 (inactive),0.216,-1.3,1.78 (inactive),-0.481 (inactive),-0.454 (inactive)
C=C(CCCC)C(=O)CC[C@H](OC(=O)c1cccnc1)c1ccc(OCCO)cc1,0.0908 (inactive),-0.543,-2.96,-5.21 (inactive),0.457 (inactive),0.433 (inactive)
